Values joined by “and” are separate entries in the source; they are usually repeats but may differ in a detail not shown here. Identical values can stand only once. The whole screen tested about 340,000 compounds, of which about 500 (0.15%) were called active. This excerpt belongs to a sample that is enriched for actives. Unmarked numbers belong to inactive results.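 Rule for the calls: active = mean replicate inhibition of at least 30%, or all replicates individually reaching that 30% level; inactive = mean below 30% and not every replicate reaching it.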

The target of the assay is Endoplasmic reticulum aminopeptidase 1 (Homo sapiens) (UniProt Q9NZ08). Description: human ERAP1 aminopeptidase inhibitors, primary screen, biochemical, single point, plate reader (AID 652197).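 Note: 0% = neutral control wells and 100% = L-leucinethiol positive control wells.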 The conditions noted are these: recombinant ERAP1, Leu-AMC fluorescence, 60 min; at 10.7 µM; active compounds read high.
Sequence of Endoplasmic reticulum aminopeptidase 1 (Homo sapiens) (Q9NZ08 whole entry, looked up): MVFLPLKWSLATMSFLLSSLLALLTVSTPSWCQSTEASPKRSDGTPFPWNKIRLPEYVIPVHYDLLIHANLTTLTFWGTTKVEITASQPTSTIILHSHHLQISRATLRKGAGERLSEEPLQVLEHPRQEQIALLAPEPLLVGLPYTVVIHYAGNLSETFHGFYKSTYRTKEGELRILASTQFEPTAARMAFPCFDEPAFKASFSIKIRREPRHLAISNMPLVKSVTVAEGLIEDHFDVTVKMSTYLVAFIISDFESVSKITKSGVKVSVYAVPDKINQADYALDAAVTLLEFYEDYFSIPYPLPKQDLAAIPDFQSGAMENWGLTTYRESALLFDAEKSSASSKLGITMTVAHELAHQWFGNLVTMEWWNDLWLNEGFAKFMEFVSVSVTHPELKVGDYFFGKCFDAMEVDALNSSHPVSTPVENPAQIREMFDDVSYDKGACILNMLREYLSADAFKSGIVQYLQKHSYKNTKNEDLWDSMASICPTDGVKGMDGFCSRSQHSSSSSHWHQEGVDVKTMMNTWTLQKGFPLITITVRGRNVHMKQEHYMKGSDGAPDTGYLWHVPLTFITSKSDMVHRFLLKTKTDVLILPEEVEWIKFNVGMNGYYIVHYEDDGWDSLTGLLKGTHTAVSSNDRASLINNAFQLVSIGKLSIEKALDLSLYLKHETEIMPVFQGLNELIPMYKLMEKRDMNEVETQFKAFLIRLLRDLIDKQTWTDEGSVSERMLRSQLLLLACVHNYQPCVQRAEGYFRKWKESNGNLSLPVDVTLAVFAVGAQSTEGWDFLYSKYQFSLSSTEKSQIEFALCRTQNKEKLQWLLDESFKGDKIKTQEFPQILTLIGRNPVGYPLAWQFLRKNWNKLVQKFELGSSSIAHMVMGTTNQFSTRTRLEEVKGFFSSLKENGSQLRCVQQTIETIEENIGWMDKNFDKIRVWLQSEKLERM
For the compound `O=S(=O)(c1ccc(F)cc1)N1CC[C@@H]2[C@@H](CO)Nc3ccc(-c4ccccc4F)cc3[C@@H]21`, the inhibition was 1%.
The result for `Cc1ccc(-c2ccc(C3[C@H]4CNC[C@@H]3N4S(=O)(=O)c3ccccc3C)cc2)cc1` (stereo partly specified) reads 1.57% and -0.081%; that for `C[C@@H]1CN([C@H](C)CO)C(=O)c2cc(NS(=O)(=O)c3cn(C)cn3)ccc2O[C@@H](C)CCCCO[C@H]1CN(C)C`, 11.1%.
As to `O=C(C[C@@H]1C=C[C@H](NC(=O)Nc2ccccc2F)[C@H](CO)O1)NCc1ccc(F)cc1`, the inhibition is -4.09%.
The result for `Cc1noc(C)c1C(=O)N(C)C[C@H]1OCc2ccccc2-c2c(n(C)c3ccccc23)C(=O)N([C@@H](C)CO)C[C@H]1C` reads -0.288%; that for `CN1c2ccc(Br)cc2[C@@H]2[C@@H](CCN2S(=O)(=O)c2ccc(F)cc2)[C@@H]1CO`, -0.368%.
The result for `CC(=O)N(C)C[C@H]1[C@H](c2ccc(C3=CCCCC3)cc2)[C@H](CO)N1CC1CC1` reads 2.34%; that for `Cc1ccc(S(=O)(=O)Nc2ccc3c(c2)C(=O)N([C@@H](C)CO)C[C@@H](C)[C@H](CN(C)Cc2ccc(Cl)c(Cl)c2)OCCCC[C@@H](C)O3)cc1`, 0.461%.
Regarding `COc1cccc(-c2ccc([C@@H]3[C@@H](CO)N4C(=O)CN(C(=O)C5CCCCC5)C[C@H]34)cc2)c1`, the inhibition was -0.992%.
For `COc1ccc(NC(=O)N(C)C[C@@H]2OCCCC[C@@H](C)Oc3ccc(NS(C)(=O)=O)cc3C(=O)N([C@@H](C)CO)C[C@H]2C)cc1` the value was 4.38%; for `C[N+](C)(C)CCNC(=O)c1cc[n+](Cc2ccccc2)c(/C=N/O)c1`, 105% (active); for `O=C(CCN1CCCCC1)NCC[C@H]1CC[C@@H](NC(=O)C2CCOCC2)[C@H](CO)O1`, 3.14%.
For `O=C(C[C@@H]1CC[C@H](NC(=O)NC2CCCCC2)[C@H](CO)O1)NCc1ccc(F)cc1` the value was 0.011%; for `CNC[C@H]1Oc2cc(-c3ccc(OC)cc3)ccc2S(=O)(=O)N([C@H](C)CO)C[C@@H]1C`, -1.76%.
For `Cc1ccccc1S(=O)(=O)N1[C@H](C#N)[C@H](c2ccccc2)[C@@H]1CO` the value was 1.23%; for `C[C@@H]1CCCCO[C@H](CN(C)Cc2ccc(C(F)(F)F)cc2)[C@@H](C)CN([C@@H](C)CO)C(=O)c2cc(NC(=O)c3ccncc3)ccc2O1`, -3.82%; for `COc1ccc2sc(-c3ccc(N(C)C)cc3)c(C#CCO)c2c1`, 0.776%.
`COc1ccc(C(=O)Nc2ccc3c(c2)C(=O)N(C)C[C@@H](OC)[C@H](C)CN(C(C)=O)[C@@H](C)CO3)cc1`: the inhibition was 2.42%.
The result for `COc1ccc2c(c1)c(=Cc1ccc(N(C)C)cc1)c1cc(-c3ccccc3)[n+](C)n12` reads 48.3% (active); that for `O=C(C[C@@H]1C=C[C@H](NC(=O)CN2CCOCC2)[C@@H](CO)O1)NCc1cccc(F)c1`, 0.919%.
For `CN1CCN(C(=O)C[C@H]2CC[C@@H]3[C@H](COC[C@@H](O)CN3CC3CCCC3)O2)CC1` the value was 4.35%; for `COCCNC(=O)c1snc2ccc(Cl)cc12`, -4.43%; for `COc1ccc(CN(C)C[C@H]2OCCCC[C@H](C)Oc3ccc(NS(=O)(=O)c4ccc(C)cc4)cc3C(=O)N([C@@H](C)CO)C[C@H]2C)cc1`, 0.631%.
For `CO[C@H]1CN(C)C(=O)c2ccc(NC(=O)c3ccc4c(c3)OCO4)cc2OC[C@@H](C)NC[C@@H]1C` the value was 0.503%; for `CC(C)NC(=O)N1[C@H](C(=O)N2CCc3ccccc3C2)[C@@H](CO)[C@@H]2Cn3c(cccc3=O)[C@@H]21`, 0.844%; for `C/C=C/c1ccc([C@H]2[C@H](CO)N(C(=O)CN(C)C)C23CN(C(=O)C2CC2)C3)cc1`, -1.65%.
Take `COC(=O)/C=C\C(=O)Nc1cccc([N+](=O)[O-])c1`: the inhibition is 33.8% (active).
In the case of `C[C@@H]1CN([C@@H](C)CO)C(=O)c2cc(C#CC3CCCCC3)cnc2O[C@H]1CN(C)C(=O)Cc1ccccn1`, the inhibition was 4.3%.
Regarding `O=C(C[C@H]1C[C@@H]2c3cc(NS(=O)(=O)c4ccc(F)cc4)ccc3O[C@@H]2[C@H](CO)O1)NCc1cccc(F)c1`, the inhibition is -2.83%.
Consider `N#C[C@@H]1[C@H](c2ccccc2-c2ccccc2F)[C@@H](CO)N1C(=O)C1CCOCC1`, for which the inhibition was 0.396%.
For `Cc1nc2cccnc2nc1C`, the inhibition was 1.29%.
As to `O=C1C(Cl)=C(Oc2ccccc2)C(=O)c2ccccc21`, the inhibition is 4.33%.
For `CCCC#Cc1ccc([C@H]2[C@H]3CN(C(=O)c4cccnc4)CC(=O)N3[C@H]2CO)cc1` the value was -1.39%.
The result for `O=C(Nc1ccccc1F)N[C@@H]1CC[C@@H](CCNC(=O)C2CC2)O[C@H]1CO` reads -0.77%; that for `O=C(N[C@H]1C=C[C@@H](CC(=O)N2CCc3ccccc3C2)O[C@@H]1CO)C1CCOCC1`, -0.073%.
The result for `Cc1cc2c(nc1C)CCCN2C` reads 56.4% (active).
In the case of `COc1ccc(CNC(=O)C[C@H]2C[C@@H]3c4cc(NC(=O)NC5CCCC5)ccc4O[C@@H]3[C@H](CO)O2)cc1`, the inhibition was 2.29%.
The result for `Cc1cccn2c(=O)c3cc(C(=O)NCCN4CCOCC4)c(=N)n(Cc4cccnc4)c3nc12` reads 54.5% (active); that for `COc1ccc(CC(=O)NCc2nnc(SCC(=O)Nc3nccs3)n2C)cc1`, 1.32%.
For `Cc1noc(C)c1S(=O)(=O)Nc1ccc2c(c1)C(=O)N([C@H](C)CO)C[C@H](C)[C@H](CN(C)C(=O)CCC(F)(F)F)OCCCC[C@H](C)O2` the value was 0.261%; for `O=C(Nc1cccc(F)c1)N1CC(=O)N2[C@H](C1)[C@H](c1ccc(-c3ccccc3F)cc1)[C@@H]2CO`, 0.092%; for `O=C(Nc1ccccc1F)N1CC(=O)N2[C@H](C1)[C@@H](c1ccc(C#CC3CC3)cc1)[C@@H]2CO`, -0.691%.
For `O=C(CN1C(=O)NC2(CCCCCC2)C1=O)NCc1cccs1` the value was -3.05%; for `C[C@@H]1CCCCO[C@H](CN(C)C(=O)c2ccccc2)[C@H](C)CN([C@@H](C)CO)C(=O)c2cc(NC(=O)Nc3ccc4c(c3)OCO4)ccc2O1`, -5.55%.
As to `N#Cc1c(N2CCCCC2)nc(N)c2c(N)nc(SCC(=O)O)cc12`, the inhibition is 46.5% (active).
Consider `C[C@H]1CN([C@@H](C)CO)C(=O)c2cc(NS(=O)(=O)c3cccs3)ccc2O[C@@H]1CN(C)C(=O)Nc1ccccc1`, for which the inhibition is -2.47%.
The result for `CCCC#Cc1ccc([C@@H]2[C@@H](CO)N3C(=O)CN(C(=O)Nc4cccc(F)c4)C[C@H]23)cc1` reads -1.93%; that for `Cn1c(=O)[nH]c(=O)c2c1[nH]c(=S)n2Cc1ccccc1`, 30.6% (active).
For `Cc1ccc(S(=O)(=O)Nc2ccc3c(c2)C(=O)N([C@H](C)CO)C[C@@H](C)[C@@H](CN(C)S(C)(=O)=O)OCCCC[C@@H](C)O3)cc1`, the inhibition was 3.3%.
On to `Cc1ccc(S(=O)(=O)Nc2ccc3c(c2)C(=O)N([C@@H](C)CO)C[C@@H](C)[C@H](CN(C)C(=O)NC(C)C)OCCCC[C@H](C)O3)cc1`, for which the inhibition was -4.09%.
The result for `CCC(=O)N1CC2(C1)[C@@H](c1ccc(C3=CCCC3)cc1)[C@@H](CO)N2C(=O)COC` reads -3.58%.
With `CN1CCN(C(=O)C[C@H]2CC[C@H]3[C@@H](COC[C@H](O)CN3CC3CCCC3)O2)CC1`, the inhibition was 1.07%.
Turning to `COc1ccc2c3c(n(C)c2c1)[C@H](CO)N(C(=O)NC(C)C)CC31CCN(C(=O)NC(C)C)CC1`, the inhibition is -0.444%.
The result for `COc1ccc2c3c(n(C)c2c1)[C@@H](CO)N(C(=O)Nc1cccc(F)c1)CC31CCN(Cc2nccs2)CC1` reads -1.39%; that for `O=C(NCCCNCc1ccccc1)c1ccc(/C=N/O)nc1`, 4.32%.
For `CC(C)NC(=O)N1CCCCN2[C@@H](CO)[C@@H](c3ccc(C#Cc4ccccc4)cc3)[C@@H]2C1` the value was 0.974%.
For the compound `CS(=O)(=O)Nc1ccc2c(c1)[C@H]1C[C@H](CC(=O)NC3CCCC3)O[C@@H](CO)[C@H]1O2`, the inhibition was -1.31%.
The result for `C[C@H]1CN([C@@H](C)CO)C(=O)Cc2cc(NC(=O)Cn3cnnn3)ccc2O[C@H]1CN(C)CC1CC1` reads 2.17%; that for `Cc1nc(N2[C@H](CO)[C@H](c3ccccc3)[C@H]2CNCC2CCC2)sc1C`, 2.07%.
The result for `Cc1ccc2[nH]c(=O)c(CN(C)S(=O)(=O)c3cccc4nonc34)cc2c1` reads 0.344%; that for `O=C(C[C@H]1CC[C@H]2[C@@H](COC[C@@H](O)CN2CC2CCCC2)O1)NCC1CC1`, -1.66%.
The result for `CO[C@@H]1CN(C)C(=O)c2cc(NC(=O)NC3CCCC3)ccc2OC[C@H](C)NC[C@H]1C` reads 1.04%; that for `C[C@@H]1CN([C@@H](C)CO)C(=O)c2cc(NC(=O)Nc3ccc(F)cc3)ccc2O[C@H]1CN(C)CC1CCCCC1`, -0.385%; that for `CO[C@@H]1CN(C)C(=O)c2cc(NC(=O)C3CCOCC3)ccc2OC[C@@H](C)NC[C@@H]1C`, 1.93%.
On to `CCCNC(=O)Nc1ccc2c(c1)OC[C@H](C)N(C(=O)C1CCC1)C[C@H](C)[C@@H](OC)CN(C)C2=O`, for which the inhibition is 2.58%.
For `O=C(Nc1cc(F)ccc1F)N1C[C@H]2[C@@H](c3ccccc31)[C@@H](CO)N2CC1CCCC1` the value was -1.13%.

Broadly, the inhibition is the relative decrease from the control value, in per cent.

(Values after PubChem BioAssay AID652197 (Broad Institute, 2013).)
